Assay results as given in PubChem BioAssay (NCI).
About 83,000 compounds went through this panel and 20% of them were active in at least one assay; those are over-represented in the sample as a whole.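 For each line, cells grew in 96-well plates with the test compound present at a single concentration for 48 hours.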 Active and inactive are the calls of the source. How the source made its calls: active means growth percent below 10; inactive means the rest.

Legend:
Assay in all cases: NCI-60 one-dose screen, 48 h (100 = growth as untreated, 0 = no growth, -100 = all killed)
Conditions in all cases: 10 µM
[1] = test system: T-47D breast
[2] = test system: BT-549 breast
[3] = test system: MDA-MB-435 melanoma
[4] = test system: SW-620 colon
[5] = test system: MCF7 breast
[6] = test system: HCT-116 colon
[7] = test system: HCC-2998 colon
[8] = test system: KM12 colon

Measured: growth

O=S(=O)(Oc1ccc(-c2ccc3sccc3c2)cc1)c1ccc(F)cc1
inactive: [1] 96% | [2] 102% | [3] 93.5% | [4] 93.5% | [5] 84.8% | [6] 102% | [7] 86.8% | [8] 104%

O=[N+]([O-])c1ccc2ncccc2c1Cl
inactive: [1] 68.7% | [2] 43.6% | [4] 14.5% | [5] 13.4% | [7] 106%
active: [3] -36.9% | [6] 5.31% | [8] -7.28%

C=CCn1c(SCC(=O)Nc2ccc(C(=O)/C=C/c3cc(OC)c(OC)c(OC)c3)cc2)nnc1-c1cc(-c2ccc(Cl)cc2)nc2ccccc12
inactive: [1] 78.4% | [2] 75% | [3] 92.9% | [4] 90.7% | [5] 38.6% | [6] 50% | [7] 103% | [8] 85.8%

COc1ccc(C(=O)CSc2nc(-c3cc(OC)ccc3OC)cc(-c3ccc(OC)cc3)c2C#N)cc1
inactive: [1] 85.7% | [2] 89.9% | [3] 100% | [4] 110% | [5] 101% | [6] 94% | [7] 108% | [8] 92.1%

NC1=NC(c2ccc(Cl)cc2)C2=C(N1)/C(=C/c1ccc(Cl)cc1)CCC2 (stereo not drawn)
inactive: [1] 102% | [2] 79% | [4] 18.9% | [5] 33.2%
active: [3] -0.458% | [6] -72.1% | [7] -31.1% | [8] 2.3%

C/C(=C/CCC(C)[C@@H]1CC[C@]2(C)C3=C(CC[C@@]12C)[C@@]1(C)CCC(=O)C(C)(C)[C@@H]1CC3)C(=O)O (stereo partly drawn)
active: [1] -48.9% | [2] -90.8% | [3] -75% | [4] -85.2% | [5] -54.8% | [6] -93.1% | [7] -85.3% | [8] -87.6%

Cc1ccc(C(=O)/C=C/c2ccccc2)s1
inactive: [1] 141% | [2] 99% | [3] 98.5% | [4] 100% | [5] 40% | [6] 60.4% | [7] 101% | [8] 92.8%

C/C(=N\O)c1ccc(NC(=O)CSc2nnc(-c3ccccc3)n2-c2ccccc2)cc1
inactive: [1] 79.6% | [2] 20.9% | [3] 100% | [4] 83.1% | [5] 104% | [6] 28.6% | [7] 91.1% | [8] 73.3%

CC(=O)N[C@H](C(=O)N[C@@H](CCCNC(=N)N)C(=O)N[C@@H](CCCCN)C(=O)N[C@@H](CCCNC(=N)N)C(=O)N[C@]1(C)CCC/C=C\CCC[C@@](C)(C(=O)N[C@@H](CC(C)C)C(=O)N[C@@H](CC(C)C)C(=O)N[C@@H](CCC(N)=O)C(=O)N[C@@H](CCC(=O)O)C(=O)N[C@@H](CCCNC(=N)N)C(=O)N[C@@H](CCC(=O)O)C(=O)N[C@@H](CC(C)C)C(=O)N[C@H](C(=O)N[C@@H](CCC(=O)O)C(N)=O)C(C)C)NC(=O)[C@H](CCCNC(=N)N)NC(=O)[C@H](CC(C)C)NC1=O)C(C)C
inactive: [1] 92.4% | [2] 102% | [3] 110% | [4] 113% | [5] 102% | [6] 105% | [7] 109% | [8] 105%

Nc1c(Br)cc(Br)c2c1[nH]c(=O)c1ccccc12
inactive: [1] 39.2% | [2] 76.8% | [3] 93.3% | [4] 73.4% | [5] 22.1% | [6] 83.1% | [7] 87.5% | [8] 101%

CCn1c(SC/C(=N/O)c2ccccc2)nnc1-c1ccccc1
inactive: [1] 120% | [2] 115% | [3] 105% | [4] 98.7% | [5] 112% | [6] 101% | [7] 96.6% | [8] 110%

CCN(CC)CC(=O)N(CC)c1ccc(C)c(Cl)c1
inactive: [1] 90.3% | [2] 98.1% | [3] 103% | [4] 97.3% | [5] 98.6% | [6] 98.7% | [7] 102% | [8] 97.9%

O=C(CI)OCC(COC(=O)CI)OC(=O)CI
inactive: [1] 35.4% | [2] 74.6% | [3] 91.5% | [4] 27.5% | [5] 56.1% | [6] 56.3% | [7] 102% | [8] 102%

COc1cc2c(cc1NC(=O)C(Cl)Cl)-c1ccc(NC(=O)C(Cl)Cl)cc1C2
active: [1] 3.05% | [3] -57.7% | [4] -11.6% | [5] -3.08% | [6] -61% | [7] -98.5% | [8] -65.5%
inactive: [2] 69.3%

C=C1CCC2(C#N)[C@H]3[C@H](CC[C@@H]2C)[C@@H](C)C[C@@H](CC(C)(C)NC(=O)CN2CCC2=O)[C@H]13 (stereo partly drawn)
inactive: [1] 12.5% | [2] 55.3% | [3] 57.9% | [4] 74.6% | [5] 35.2% | [6] 39% | [7] 41.1% | [8] 42.7%

CC(C)c1ccc(C(C)C(=O)N(CC2=C(C(C)c3ccccn3)c3ccccc3C2)C(C)C)cc1 (stereo not drawn)
inactive: [1] 13.3% | [2] 69.6% | [3] 44.1% | [4] 31.3% | [5] 19.9% | [6] 11.1% | [7] 37.3% | [8] 37.5%

COc1cc(/C=C/c2cc(/C=C/c3ccc(O)c(OC)c3)n(C(=O)Nc3ccccc3Cl)n2)ccc1O
active: [1] 4.55% | [2] -26.4% | [3] 4.08% | [4] 6.99% | [5] 4.41% | [6] 1.16% | [7] 2.83% | [8] 0.0939%

Cc1cc(O)ccc1C1=NN(c2ccc(S(C)(=O)=O)cc2)C(=O)CC1
active: [3] -8.25%
inactive: [1] 84.8% | [2] 58.2% | [4] 46.6% | [5] 82.8% | [6] 52.4% | [7] 78.6% | [8] 47.6%

COc1ccc2c(c1)C(=O)/C(=C/c1ncc([N+](=O)[O-])n1C)O2
inactive: [1] 92%
active: [2] -18.7% | [3] -63.2% | [4] -41% | [5] 5.2% | [6] -10.7% | [7] -64.1% | [8] -36.3%

CCn1c(SCc2ccc(C)cc2)nnc1-c1nn(-c2ccc(Cl)cc2Cl)c(-c2ccc(Cl)cc2)c1C
inactive: [3] 19.7% | [4] 20.4% | [7] 23.4% | [8] 15.8%
active: [1] -8.15% | [2] -7.34% | [5] 4.46% | [6] 1.74%

OC(CCN1CCCC1)(c1ccccc1)C1CCCCC1 (stereo not drawn)
inactive: [1] 102% | [2] 106% | [3] 101% | [4] 105% | [5] 101% | [6] 104% | [7] 105% | [8] 101%

CCNc1nc(C(F)(F)F)nc2c1sc(=S)n2-c1ccccc1
inactive: [1] 73.9% | [2] 95.2% | [3] 113% | [4] 106% | [5] 96.4% | [6] 94.3% | [7] 115% | [8] 89.2%

c1ccc2c(c1)Cc1ccccc1N2CCN1CCCCC1
inactive: [1] 90.3% | [2] 86.3% | [3] 106% | [4] 89.1% | [5] 89.4% | [6] 56.8% | [7] 86% | [8] 95.3%

Cc1cccc(N=Cc2ccccc2O)c1C
inactive: [1] 106% | [2] 90% | [3] 102% | [4] 112% | [5] 98.8% | [6] 106% | [7] 104% | [8] 114%

CCCCc1oc2ccccc2c1C(=O)c1cc(I)c(OCCN(CC)CC)c(I)c1
active: [1] 7% | [2] -50% | [3] -56.2% | [4] -96.3% | [5] -67% | [6] -61.4% | [7] -88.5% | [8] -47.6%

COc1ccc(C(c2ccc(OCCN(C)C)cc2)c2cc3ccccc3c3ccccc23)cc1 (stereo not drawn)
inactive: [1] 21.8% | [2] 93% | [8] 19.3%
active: [3] -25.4% | [4] -46.6% | [5] 2.13% | [6] -75% | [7] -19.7%

C=C/C(C)=C/C[C@]1(C)[C@H](C)[C@@H](OC(=O)CCC)[C@H](O)[C@@]23C(=C[C@H](OC)C[C@@H]12)[C@@H](OC(=O)CCC)O[C@H]3OC(C)=O
active: [1] -40% | [2] -48.3% | [3] -70.3% | [4] -61.1% | [5] 9.34% | [6] -70.3% | [7] -80.7% | [8] 8.41%

CC(=O)[C@H]1CC[C@]2(C)[C@@H]1CC[C@@H]1[C@@]3(C)CC(CCC#N)(CCC#N)C(=O)C(C)(C)[C@@H]3CC[C@]12C
inactive: [1] 91.2% | [2] 103% | [3] 92.4% | [4] 88.8% | [5] 90.1% | [6] 96% | [7] 100% | [8] 94.5%

Cc1cc(SC#N)cc(C(C)(C)C)c1O
inactive: [1] 80% | [2] 87.3% | [3] 107% | [4] 120% | [5] 97.4% | [6] 70.9% | [7] 109% | [8] 105%

Cc1cc(C(C#N)c2ccc(Cl)cc2)c(Cl)cc1NC(=O)c1cc(I)cc(I)c1O (stereo not drawn)
active: [6] 7.35%
inactive: [1] 66.4% | [2] 36.8% | [3] 55.7% | [4] 43.3% | [5] 43.2% | [7] 17.4% | [8] 34%

COc1cc(N)c2ncccc2c1SC
inactive: [1] 93.1% | [2] 102% | [3] 110% | [4] 104% | [5] 104% | [6] 99.3% | [7] 102% | [8] 102%
